# According to PubChem BioAssay (NCATS):
# Results filed as inconclusive are left out. A call without a number means that no potency is given here. Activity calls are given as the source filed them. Calls follow the shape of the dose curve; as a rule, active = well fitted inhibition curve with a large enough effect; inconclusive = small, poorly fitted or top-dose-only effect; inactive = flat fitted curve, though single readings scatter.
# Experiment: qHTS for differential inhibitors of proliferation of Plasmodium falciparum line Dd2 (AID 1882); also: nearly all actives have a fitted effect of over 65% in size
# Conditions: Potency: Plasmodium falciparum Dd2 proliferation inhibition; series mostly up to 28.7 µM
# From the text: NIH Molecular Libraries Probe Production Network [MLPCN]
# NIH National Institute of Allergy and Infectious Diseases [NIAID]
# NIH Chemical Genomics Center [NCGC]
# Assay Provider: Xinzhuan Su, NIAID
# Plasmodium falciparum is a virulent malarial parasite that kills 1-2 million people worldwide each year. Transmitted by mosquitoes, the sporozoite form of the parasite enters the blood stream to infect hepatocytes, where they become merozoites that infect red blood cells (erythrocytes). Within erythrocytes, merozoites begin a […] cycle of growth and division, after which the parasite is released to infect new red blood cells. Gametocytes, which form within erythrocytes as well, circulate in the bloodstream and are ingested by the mosquito, thereby completing the life cycle. To profile malarial isolates for differential chemical responses and to identify inhibitors of malarial growth, an assay that measures P. falciparum growth and replication within erythrocytes was employed. This assay uses a DNA binding fluorescent dye (SYBR Green) to detect parasite DNA following cell lysis. Because mature erythrocytes lack DNA, only Plasmodium-derived DNA is detected. The P. falciparum line Dd2, derived from a malarial isolate from […], was used.
# NCGC Assay Protocol Summary:
# The SYBR Green viability assay was adapted from a method described previously (Plouffe et al., 2008). For screening 3 ul culture medium was dispensed into 1536 well black clear bottom plates (Aurora Biotechnologies) using a Multidrop Combi (Thermo Fisher Scientific Inc.), 23 nL compounds in DMSO were added by a pin tool (Kalypsys), and 5 ul of erythrocytes infected with P. falciparum line Dd2 (0.3% parasitemia, 2.5% hematocrit final concentration) were added. The plates were incubated at 37 C in a humidified incubator in 5% CO2 for 72 h, and 2 ul lysis buffer (20 mM Tris HCl, 10 mM EDTA, […]% saponin, 1.6% triton X, 10X SYBR Green I supplied as 10,000X […] by Invitrogen) was added to each well. The plates were mixed for 25 sec with gentle shaking and incubated overnight at room temperature in the dark. The following morning, fluorescence intensity at 485(14) nm excitation and 535(25) nm emission wavelengths was measured on an EnVision (Perkin Elmer) plate reader. Plate reads were normalized relative to the control inhibitor (0.29 uM artemisinin) and vehicle (DMSO) wells present on each plate and then corrected by an algorithm using vehicle-only control plates at the beginning and end of the compound plate stack.
# Plouffe D, Brinker A, McNamara C, Henson K, Kato N, Kuhen K, Nagle A, Adrian F, Matzen JT, Anderson P, Nam TG, Gray NS, Chatterjee A, Janes J, Yan SF, Trager R, Caldwell JS, Schultz PG, Zhou Y, Winzeler EA. […] Proc Natl Acad Sci U S A. 2008, 105(26), pp 9059-64.
# Potency is read from the fitted curve at half-maximal effect.
row,SMILES,Potency
1,COc1[nH]c2ccc(F)cc2c1C(=O)OCC1CCN(CCNS(C)(=O)=O)CC1,inactive
2,O=C(OCCN1CCCCC1)c1c[nH]c2ccccc12,inactive
3,NC(CCC(=O)NCS(=O)(=O)O)C(=O)O (centres undefined),inactive
4,Nc1c(S(=O)(=O)O)cc(Nc2ccc(Nc3nc(Cl)nc(Nc4ccc(S(=O)(=O)O)cc4)n3)c(S(=O)(=O)O)c2)c2c1C(=O)c1ccccc1C2=O,inactive
5,C[N+](C)(C)CCC(=O)c1cccc2ccccc12,inactive
6,CC(N)=NCc1cccc(CN)c1,inactive
7,Cc1cccc(/C=C/c2ccccc2)n1,inactive
8,NCCNS(=O)(=O)c1cccc2cnccc12,inactive
9,S=C(Nc1ccccc1)Nc1nccs1,11.2 µM (active)
10,O=S(=O)(NCCNC/C=C/c1ccc(Br)cc1)c1cccc2cnccc12,8.91 µM (active)
11,CC(C)=CCC/C(C)=C/CC/C(C)=C/CSc1ccccc1C(=O)O,inactive
12,Cc1ccc(OCC(O)C(C)NC(C)C)c2c1CCC2 (centres undefined),12.6 µM (active)
13,Cc1cccc(C)c1NC(=O)C[N+](C)(C)C,inactive
14,Cn1cnc2c(NC3CCCC3)ncnc21,inactive
15,O=C(O)c1cc(=O)c2ccc(Cl)cc2[nH]1,inactive
16,COc1cc2c(cc1C(F)(F)F)N(C(=O)Nc1cc(F)cc(-c3cccnc3)c1)CC2,6.31 µM (active)
17,FC(F)(F)c1cc(CO[C@H]2CCCN[C@H]2c2ccccc2)cc(C(F)(F)F)c1,12.6 µM (active)
18,CCCn1c(=O)c2[nH]c(-c3ccc(OCC(=O)Nc4ccc(C#N)cc4)cc3)nc2n(CCC)c1=O,inactive
19,CCCCCCCCCCCCC/C=C/[C@@H](O)[C@@H](N)CO,inactive
20,NCCCCCCNS(=O)(=O)c1cccc2c(Cl)cccc12,inactive
21,CN(C)CCCCSC(=N)N,inactive
22,O=Nc1c(-c2c(O)[nH]c3ccccc23)[nH]c2ccccc12,2.24 µM (active)
23,COc1ccccc1NC(=O)Nc1nc(-c2cccnc2)nc2ccccc12,inactive
24,N#C/C(=C\c1ccc(O)c(O)c1)C(=O)Nc1ccccc1,12.6 µM (active)
